DT40 TDP1 no CPT – qHTS for Inhibitors of human tyrosyl-DNA phosphodiesterase 1 (TDP1): qHTS in cells in absence of CPT | Potency, µM (top dose mostly 46.2 µM), without a hit: top-dose activity change, negative = growth inhibition, hits mostly inhibitors | DT40 Tdp1-/- hTDP1 cells, no CPT, ATP luminescence, 48 h | actives 15% (n = 420,000); further: potency means the concentration at half of the fitted maximal effect; nearly all actives have a fitted effect of over 55% in size
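Cells were dispensed at 400 per well, compounds added by pin tool, plates incubated ≥48 hr at 37 °C, then CellTiter-Glo added for 30 min at room temperature before luminescence reading. Line: DT40 Tdp1-/- complemented with hTDP1; camptothecin omitted.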
HT1080NT lethal – qHTS for induction of synthetic lethality in tumor cells producing 2HG: qHTS for the HT-1080-NT fibrosarcoma cell line. HT-1080-NT fibrosarcoma viability, CellTiter-Glo ATP luminescence, 48 h. Potency, µM (titrated, usually from 46.1 µM), for the others: at the highest dose activity, negative = less viability, hits mostly cytotoxic. actives 1.6% (n = 360,000);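 further: NT is the 2HG producing partner of a matched IDH1 knockdown line; potency means the concentration at half of the fitted maximal effect; 0% = DMSO-treated cells and -100% = media-only wells without cells; nearly all actives have a fitted effect of over 55% in size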
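Read-out is CellTiter-Glo luminescence after 10 minutes at room temperature, following 48 hours' compound treatment of HT-1080-NT cells (750 cells/well, RPMI, 5% FBS, 37 degrees C).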
HT1080 IDH1KD tx – qHTS for induction of synthetic lethality in tumor cells producing 2HG: qHTS for the HT-1080-IDH1KD cell line. HT-1080 IDH1 knockdown viability, ATP luminescence, 48 h. Potency, µM (titrated, usually from 46.1 µM), for inactives: top-dose activity, negative = toxicity, usual class: cytotoxic. actives 2% (n = 360,000). AID 686971, 2013;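 further: potency means the concentration at half of the fitted maximal effect; 0% = DMSO wells and -100% = cell-free medium wells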
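Using the IDH1-knockdown HT-1080 line run in the same batch and compound series as the NT line, viability after 48 h at 37 °C was determined by CellTiter-Glo luminescence and expressed as % activity.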
TDP1 cell CPT – qHTS for Inhibitors of human tyrosyl-DNA phosphodiesterase 1 (TDP1): qHTS in cells in presence of CPT; chicken DT40 Tdp1-/-;hTDP1 cells + 20 nM CPT, ATP luminescence, 48 h; Potency, µM (top dose mostly 46.2 µM), for inactives: at the highest dose activity change, negative = growth inhibition, usual class: inhibitors; actives 12% (n = 420,000); further: potency means the concentration at half of the fitted maximal effect; nearly all actives have a fitted effect of over 55% in size
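Chicken DT40 Tdp1-/- cells complemented with human TDP1, 400 cells/well, exposed to compounds plus 20 nM camptothecin for at least 48 h at 37 C; viability read as ATP content by CellTiter-Glo luminescence.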
IL1B secr inh – qHTS for Inhibitors of Inflammasome Signaling: IL-1-beta AlphaLISA Primary Screen. activity change, % at 57.5 µM. AID 743279, 2014. actives 4.7% (n = 360,000). THP-1 LPS/ATP IL-1B secretion, AlphaLISA, 16 h; stronger effect = lower value; in the data active means activity change below about -50%; inconclusive means mostly about -30% to -49%
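THP-1 cells pretreated 1 hr with compounds (up to 57.5 uM final), then stimulated with LPS (250 ng/mL final) plus ATP (1.25 mM final); secreted IL-1B measured by AlphaLISA after 16 hr, decreased signal indicating inhibition.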
Numbers without * were called inactive. Shown are actives, neighbours in structure and some others; about 19% of the full set was active somewhere. Unless noted, the call rests on the fitted dose curve; in most records, active means well fitted curve in the direction sought with a large enough effect; inconclusive means small, poorly fitted or top-dose-only effect, or another doubt; inactive means no such curve, though single readings can be large; an effect the other way counts as inactive or inconclusive. Unless noted, on the % scale 0 is the no-effect control and ±100 the full control effect.

How did CC(=O)c1ccc(Nc2nc(-c3ccccc3)nc3ccccc23)cc1 do in these assays?
DT40 TDP1 no CPT: 21µM*; HT1080NT lethal: inconclusive; HT1080 IDH1KD tx: -20%; TDP1 cell CPT: inconclusive; IL1B secr inh: -60*

How did COc1ccc(Cn2c(N)c(C#N)c3nc4ccccc4nc32)cc1OC do in these assays?
DT40 TDP1 no CPT: -22%; HT1080NT lethal: -8%; HT1080 IDH1KD tx: -21%; TDP1 cell CPT: -14%; IL1B secr inh: -5

Results for O=C(NNc1nc2c(F)cccc2s1)c1ccc(F)cc1 ?
DT40 TDP1 no CPT: inconclusive; HT1080NT lethal: -11%; HT1080 IDH1KD tx: inconclusive; TDP1 cell CPT: inconclusive; IL1B secr inh: -11

How did Cc1ccc(S(=O)(=O)N2[C@@H](Cc3ccccc3)CO[C@H]2CC(=O)c2ccc(F)cc2)cc1 do in these assays?
DT40 TDP1 no CPT: inconclusive; HT1080NT lethal: -6%; HT1080 IDH1KD tx: -16%; TDP1 cell CPT: 23µM*; IL1B secr inh: -14

How did COc1ccccc1C(=O)Nc1ccc2oc(-c3cccc(Cl)c3Cl)nc2c1 do in these assays?
DT40 TDP1 no CPT: -8%; TDP1 cell CPT: -2%

Results for CCOc1ccc(CNC(=O)CCn2nc(C)c3c(C)n(-c4ccccc4)nc3c2=O)cc1 ?
DT40 TDP1 no CPT: -17%; TDP1 cell CPT: -5%

What do the screens show for `CCOc1ccccc1NC(=O)C(OC(=O)c1ccc(CC)cc1)c1ccccc1` (stereo not drawn)?
DT40 TDP1 no CPT: inconclusive; HT1080NT lethal: -11%; HT1080 IDH1KD tx: -2%; TDP1 cell CPT: 16µM*; IL1B secr inh: 4

What do the screens show for `COc1cccc(N2CCN(C(=O)C3CCC(=O)N(C4CCCCCC4)C3)CC2)c1` (stereo not drawn)?
DT40 TDP1 no CPT: 18µM*; HT1080NT lethal: -13%; HT1080 IDH1KD tx: -9%; TDP1 cell CPT: 15µM*; IL1B secr inh: inactive

What do the screens show for `C=CC(=O)Nc1cccc(Oc2cc(Cl)nc3[nH]ccc23)c1`?
DT40 TDP1 no CPT: inconclusive; HT1080NT lethal: inconclusive; HT1080 IDH1KD tx: inconclusive; TDP1 cell CPT: 16µM*; IL1B secr inh: -72*

What do the screens show for `COc1cccc(NC(=O)NCC2CCN(Cc3ccc(F)cc3)CC2)c1`?
DT40 TDP1 no CPT: -19%; HT1080NT lethal: -10%; HT1080 IDH1KD tx: 0%; TDP1 cell CPT: -26%; IL1B secr inh: -12

How did CCOC(=O)c1cnc2c(C(F)(F)F)cccc2c1Nc1cccc(C(=O)OC)c1 do in these assays?
DT40 TDP1 no CPT: 15µM*; TDP1 cell CPT: inconclusive

What do the screens show for `CC1=C(C(=O)OC(C)C)[C@@H](c2cccc3nonc23)C([N+](=O)[O-])=C(C)N1`?
DT40 TDP1 no CPT: 15µM*; TDP1 cell CPT: inconclusive

Results for Cc1cccc(Cl)c1OCCCn1ccnc1 ?
DT40 TDP1 no CPT: inconclusive; HT1080NT lethal: -13%; HT1080 IDH1KD tx: -6%; TDP1 cell CPT: -8%; IL1B secr inh: -4

How did COC(=O)C1=C(C)NC(C)=C(C(=O)OC)C1c1ccc2ccccc2n1 do in these assays?
DT40 TDP1 no CPT: -17%; HT1080NT lethal: -1%; HT1080 IDH1KD tx: -3%; TDP1 cell CPT: -7%; IL1B secr inh: 9

Results for COc1ccc(-c2nc(CS(=O)CC(=O)N3CCOCC3)c(C)o2)cc1OC (stereo not drawn) ?
DT40 TDP1 no CPT: 14%; HT1080NT lethal: -5%; HT1080 IDH1KD tx: 10%; TDP1 cell CPT: 2%; IL1B secr inh: -6

What do the screens show for `CCOC(=O)CC(=O)CSc1nc2c(sc(=S)n2-c2ccc(C)c(C)c2)c(=O)[nH]1`?
DT40 TDP1 no CPT: -14%; HT1080NT lethal: -28%; HT1080 IDH1KD tx: -6%; TDP1 cell CPT: -3%; IL1B secr inh: -4

How did CC(=O)c1cccc(CN2CCCC(C(=O)Nc3ccc(-c4ccco4)cc3)C2)c1 (stereo not drawn) do in these assays?
DT40 TDP1 no CPT: inconclusive; HT1080NT lethal: -10%; HT1080 IDH1KD tx: inconclusive; TDP1 cell CPT: 15µM*; IL1B secr inh: -18

How did CCOC(=O)C1(CCOc2ccccc2)CCN(Cc2ccc(-n3cccn3)cc2)CC1 do in these assays?
DT40 TDP1 no CPT: 16µM*; HT1080NT lethal: inconclusive; HT1080 IDH1KD tx: inconclusive; TDP1 cell CPT: inconclusive; IL1B secr inh: 4

How did CCOc1ccc(Br)cc1S(=O)(=O)Nc1ccc(NC(=O)c2ccccc2F)cc1 do in these assays?
DT40 TDP1 no CPT: 16µM*; HT1080NT lethal: -28%; HT1080 IDH1KD tx: -26%; TDP1 cell CPT: inconclusive; IL1B secr inh: -8

How did CC(=O)c1ccc(NC(=O)C(C)OC(=O)c2ccc(NS(=O)(=O)c3ccc(F)c(F)c3)cc2)cc1 (stereo not drawn) do in these assays?
DT40 TDP1 no CPT: -27%; HT1080NT lethal: 0%; HT1080 IDH1KD tx: -4%; TDP1 cell CPT: -6%; IL1B secr inh: 0

How did Cc1ccccc1CC(=O)Nc1cc(C(C)(C)C)on1 do in these assays?
DT40 TDP1 no CPT: -27%; HT1080NT lethal: 12%; HT1080 IDH1KD tx: -1%; TDP1 cell CPT: 9%; IL1B secr inh: 8

Results for Brc1ccc(C2=Nn3c(nnc3-c3n[nH]c4c3CCC4)SC2)cc1 ?
DT40 TDP1 no CPT: 0.92µM*; HT1080NT lethal: 1.2µM*; HT1080 IDH1KD tx: 0.65µM*; TDP1 cell CPT: 0.92µM*; IL1B secr inh: -16

How did S=C(NCc1ccccn1)Nc1ccccc1Cl do in these assays?
DT40 TDP1 no CPT: inconclusive; HT1080NT lethal: 19%; HT1080 IDH1KD tx: 18%; TDP1 cell CPT: inconclusive; IL1B secr inh: -6

How did O=C(Nc1cc(Sc2nc3ccccc3s2)cc([N+](=O)[O-])c1)c1ccccc1F do in these assays?
DT40 TDP1 no CPT: inconclusive; HT1080NT lethal: -16%; HT1080 IDH1KD tx: -24%; TDP1 cell CPT: 21µM*; IL1B secr inh: 33

How did COc1c(Cl)cc(Cl)cc1CNCCNCCO do in these assays?
DT40 TDP1 no CPT: -7%; HT1080NT lethal: -17%; HT1080 IDH1KD tx: -5%; TDP1 cell CPT: -28%; IL1B secr inh: -5

Results for CC(=O)N(C)c1ccc(NC(=O)Nc2ccc(C)c(C)c2)cc1 ?
DT40 TDP1 no CPT: 18µM*; HT1080NT lethal: -9%; HT1080 IDH1KD tx: -12%; TDP1 cell CPT: inconclusive; IL1B secr inh: inconclusive

Results for Cc1oc2ccc(O)cc2c1C(=O)c1ccc(Cl)cc1 ?
DT40 TDP1 no CPT: inconclusive; HT1080NT lethal: -27%; HT1080 IDH1KD tx: -25%; TDP1 cell CPT: -22%; IL1B secr inh: 11

What do the screens show for `Cc1ccc(-c2csc(NC(=O)C3CSC4(C)CCC(=O)N34)n2)cc1` (stereo not drawn)?
DT40 TDP1 no CPT: -22%; HT1080NT lethal: 6%; HT1080 IDH1KD tx: 4%; TDP1 cell CPT: -8%; IL1B secr inh: 13

Assay outcomes (PubChem BioAssay)
